# Results published in the supplement of paper PMC3545927.
# This is one part of the list. The true hit rate is not given.
# Molecular target: furin, P09958
# Test: furin cleavage Z-score vs untreated control; higher = more cleavage, active = 3.5 or more, inactive = 1 or less, 8 variable residues between constant flanks
# In short: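 Cleavage by purified furin was measured on 8-mer peptides fused to a cDNA oligonucleotide and held on magnetic beads by their N-terminus. Reactions (0.01 ml, 1:10 enzyme:substrate) ran 7.5, 15 or 30 min in 50 mM HEPES pH 7.5 with CaCl2 and NaCl. Released DNA was adapter-tagged by PCR and sequenced, with read counts giving abundance. Log counts versus furin-free reactions were lowess-adjusted and scaled by median absolute deviation to give the cleavage Z-score.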
# furin, P09958, sequence (P09958 whole entry): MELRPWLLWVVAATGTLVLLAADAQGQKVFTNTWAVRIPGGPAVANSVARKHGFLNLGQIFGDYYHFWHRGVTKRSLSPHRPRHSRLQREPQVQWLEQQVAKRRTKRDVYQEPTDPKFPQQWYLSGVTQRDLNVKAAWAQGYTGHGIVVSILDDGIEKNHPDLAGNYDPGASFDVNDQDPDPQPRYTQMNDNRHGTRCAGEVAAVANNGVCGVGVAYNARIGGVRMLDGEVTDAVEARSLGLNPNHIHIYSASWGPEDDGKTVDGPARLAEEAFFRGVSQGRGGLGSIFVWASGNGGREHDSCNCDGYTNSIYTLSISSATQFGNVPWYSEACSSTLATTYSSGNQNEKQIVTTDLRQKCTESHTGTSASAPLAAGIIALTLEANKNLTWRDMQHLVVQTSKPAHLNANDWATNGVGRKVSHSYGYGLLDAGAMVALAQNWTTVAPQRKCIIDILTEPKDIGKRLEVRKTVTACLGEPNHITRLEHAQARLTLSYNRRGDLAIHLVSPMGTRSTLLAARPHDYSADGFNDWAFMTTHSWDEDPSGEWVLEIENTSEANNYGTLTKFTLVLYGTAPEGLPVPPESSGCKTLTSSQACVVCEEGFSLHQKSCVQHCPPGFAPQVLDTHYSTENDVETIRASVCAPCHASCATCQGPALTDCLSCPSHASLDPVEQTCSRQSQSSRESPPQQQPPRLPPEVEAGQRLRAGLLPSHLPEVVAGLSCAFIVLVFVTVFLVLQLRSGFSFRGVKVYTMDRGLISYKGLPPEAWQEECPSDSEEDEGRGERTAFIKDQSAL
Sequence,furin cleavage Z-score (7.5 min),furin cleavage Z-score (15 min),furin cleavage Z-score (30 min)
CAEVPCHRMSAGNASASA [HC2386],0.401 (inactive),1.85,-1.19 (inactive)
CAGRTWAQPGAGNASASA [HC197],0.399 (inactive),0.197 (inactive),-2.32 (inactive)
CATHPCSGSWAGNASASA [HC1855],-0.725 (inactive),0.134 (inactive),-0.569 (inactive)
CARLRRSLGEAGNASASA [FS-1830],4.48 (active),6.54 (active),5.36 (active)
CARIGRAVRPAGNASASA [FS-1720],6.17 (active),6.97 (active),7.91 (active)
CARTPRAVRPAGNASASA [FS-2241],4.95 (active),5.05 (active),7.16 (active)
CADSSRSVRPAGNASASA [FS-1518],-1.18 (inactive),-0.293 (inactive),0.507 (inactive)
CAREKKSASWAGNASASA [FS-3244],-1.37 (inactive),-1 (inactive),0.389 (inactive)
CANDVVCCSMAGNASASA [HC2121],0.854 (inactive),0.345 (inactive),0.79 (inactive)
CADIMEECSQAGNASASA [HC1804],-0.826 (inactive),-1.93 (inactive),0.332 (inactive)
CAVEECSQHLAGNASASA [HC1670],0.23 (inactive),0.997 (inactive),-0.342 (inactive)
CAELVVCCSMAGNASASA [HC2125],-0.0192 (inactive),-0.743 (inactive),-0.249 (inactive)
